# Measured values reported in PubChem BioAssay (EPA / NIEHS).
# Records with an inconclusive call do not appear. Activity calls are given as the source filed them. The calls were made as follows: active = hit-call score of the fitted dose curve at least 0.9, where 1 is the maximum; inconclusive = response in the unintended direction; inactive = score below 0.9.
# Test: TOX21_TRB_BLA_Antagonist_Followup_viability: Viability Assessment in the Tox21 Thyroid Hormone Receptor beta Antagonism Beta-lactamase (BLA) Follow-Up Assay (AID 2283961)
# From the text: The GeneBLAzer TRb-UAS-bla HEK293T assay kit for human TRb (ThermoFisherScientific Catalog No. K1684) was used as a secondary assay for specificity (TRb-bla).This assay contained the ligand-binding domain (LBD) of the human TRb fused to the DNA-binding domain of GAL4 stably integrated in the GeneBLAzer UAS-bla HEK293Tcell line. The reporter gene, b-lactamase, is under the transcriptional control of a UAS that binds the GAL4 DNA-binding domain. A cell viability assay was run in parallel for these cells as well using the CellTiter-Glo viability assay kit.TOX21_TRB_BLA_Antagonist_Followup_viability is a component of the TOX21_TRB_BLA_Antagonist_Followup assay. This component measures cell viability using the CellTiter-Glo Luciferase-coupled ATP quantitation.TOX21_TRB_BLA_Antagonist_Followup_viability used a type of viability reporter where loss-of-signal activity can be used to understand changes in the cell viability. Furthermore, this assay endpoint can be referred to as a secondary readout, because this assay has produced multiple assay endpoints where this one serves a viability function. To generalize the intended target to other relatable targets, this assay endpoint is annotated to the cell cycle intended target family, where the subfamily is cytotoxicity.
# Cell Media Required: Growth (90% DMEM/F-12, 10% Fetal Bovine Calf Serum, 100U/ml Penicillin, 100 ug/ml Streptomycin), Assay (10ng/mL sodium selenite, 10 ug/mL humanapo-transferrin, 10 uM ethanolamine, 10 ug/mL insulin, 500 ug/mL bovine serum albumin (BSA))Assay Protocol: TRb-bla cells were dispensed at 3,000 cells/well in 5 uL of the assay medium containing phenol red-free DMEM with 2% charcoal-stripped FBS in 1,536-well black-wall/clear-bottom plates using an FRD. After 5-h incubation at 37C/5% CO2 for cell attachment to the well bottom, 23nL of follow-up compounds dissolved in DMSO, 11 concentrations in triplicate, and the positive control (T3; agonist format) were transferred to the assay plates using a Pintool station. The assay plates were incubated at 37C/5% CO2 for 18h. One microliter LiveBLAzer FRET-B/G CCF4-AM substrate was added to each well using an FRD. After 2-h incubation at room temperature, the fluorescence intensity was measured using an Envision plate reader. Data were expressed as the ratio of 460:530nm. The cytotoxicity of the compounds was measured in the same plates by adding 4 uL of CellTiter-Glo reagent to each well and incubating the plates at room temperature for 30 min. The luminescence intensity was measured using a ViewLux plate reader.For the luciferase reporter gene assay, 5 uL/well (agonist format) and 4 uL/well (antagonist format) ONE-Glo reagent (Promega Corporation) was added using an FRD and after 30-min incubation at room temperature, the luminescence intensity was measured using a ViewLux plate reader. Data were expressed as relative fluorescence units (cell viability assay) and relative luminescence units (luciferase reporter assay).
SMILES,outcome,AC50
CCN(CC)CCO[C@H]1CC[C@@]2(C)C(=CC[C@@H]3[C@@H]2CC[C@]2(C)C(=O)CC[C@@H]32)C1,inactive,
COc1cc([C@@H]2c3cc4c(cc3[C@@H](O)[C@H]3COC(=O)[C@H]23)OCO4)cc(OC)c1O,inactive,
COC1=CC(=O)O[C@@H](/C=C/c2ccc3c(c2)OCO3)C1,inactive,
CC(=O)[C@H]1CC[C@H]2[C@@H]3CC[C@@H]4C[C@H](O)CC[C@]4(C)[C@H]3CC[C@]12C,inactive,
C=CC[C@]1(O)CC[C@H]2[C@@H]3CCC4=CC(=O)CCC4=C3C=C[C@@]21C,inactive,
O=c1oc2ccccc2c(O)c1Cc1c(O)c2ccccc2oc1=O,inactive,
CN1C(=O)[C@@H](NC(=O)c2cc3ccccc3[nH]2)N=C(c2ccccc2)c2ccccc21,inactive,
O=C1OC2(c3cc(Br)c(O)cc3Oc3c2cc(Br)c(O)[c]3[Hg])c2ccccc21 (configuration not stated),inactive,
CC[C@]1(O)CC[C@H]2[C@@H]3CCC4=CCCC[C@@H]4[C@H]3CC[C@@]21C,inactive,
O=C(N[C@@H]1N=C(c2ccccc2F)c2cccc3c2N(CC3)C1=O)c1cc2ccccc2[nH]1,inactive,
CCC(COC(=O)c1cc(OC)c(OC)c(OC)c1)(c1ccccc1)N(C)C (configuration not stated),inactive,
CCCCCCCCCCn1cc[n+](C)c1,,7.88 µM (active)
